This passage reports growth results from PubChem BioAssay (NCI).

About 83,000 compounds went through this panel and 20% of them were active in at least one assay; those are over-represented in the sample as a whole.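 A percent growth of 40 corresponds to 60% growth inhibition; 0 means no net growth; -100 means all cells died. Active threshold: below 10.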 Unmarked numbers belong to inactive results. Active and inactive are the calls of the source.

Common to all, as to assay: NCI-60 one-dose screen, 48 h (100 = growth as untreated, 0 = no growth, -100 = all killed)
What all share (conditions): 10 µM unless noted

The subject of assay [1] is SK-MEL-2 melanoma.
The test system of assay [2] is SN12C renal.
Assay [3] has as its system UO-31 renal.
Assay [4] deals with TK-10 renal.
Assay [5] deals with ACHN renal.
Assay [6] has as its system CAKI-1 renal.
For assay [7], the system named is A498 renal.
In assay [8] the test system is CCRF-CEM leukemia.
In assay [9] the test system is MOLT-4 leukemia.
Assay [10] has as its system EKVX NSCLC.

With `NC(CC(=O)O)C(=O)OCc1ccccc1` (centres undefined), the growth in assay [1] was 94.8%; in [2], 105%; in [3], 71.8%; in assay [4], 122%; in assay [5] it was 97.1%; in [6], 79.9%. The growth in assay [7] is 85.4%; in assay [8], 108%; in [9] it was 103%.
Turning to `CN1/C(=C\C=C\C2=[N+](C)c3ccccc3C2(C)C)C(C)(C)c2ccccc21`, the growth in assay [1] was -56.6% (active); in [10], 13.3%; in assay [3], 8.16% (active); in [4], 5.75% (active); in assay [5], 1.47% (active); in [6] it was 23%. The growth is 1.83% (active) in assay [7], 7.62% (active) in assay [8] and -12.6% (active) in [9].
As for `Cc1cc2c(cc1C)NC1=C(N2)OC(c2c3ccccc3cc3ccccc23)C1=O` (centres undefined), the growth is 31% in [1]; 22.2% in [10]; 14.3% in assay [2]; 107% in assay [4]; 29% in assay [5]; 142% in [7]. The growth in assay [8] is 20.5%; in assay [9], 24.8%.
Turning to `COc1ccc2nc(NC(=O)c3cccnc3Nc3cc(OC)c(OC)c(OC)c3)sc2c1`, the growth in [1] was 48%; in [10], 36.3%; in assay [2], 18.5%; in assay [5], 58%; in assay [6] it was 5.14% (active); in assay [7] it was -64.4% (active). For the same compound, the growth is 48.6% in [8] and 56.7% in assay [9].
As to `COc1nc2c(cc1S(=O)(=O)c1ccccc1)CCc1c-2cnn1Cc1ccccc1`, the growth in [1] is 74.3%; in [10], 36.1%; in [3], 39.4%; in assay [4] it was 61%; in [5] it was 71.7%; in assay [7], 17.6%. Moreover, the growth in assay [8] is 68.7%; in [9] it was 44.9%.
Turning to `COc1ccc(C(=O)c2sc3nc(-c4ccccc4OC)ccc3c2N)cc1OC`, the growth in [1] was 89.5%; in assay [2], 66.1%; in assay [3] it was 53.4%; in assay [4], 79.7%; in assay [5] it was 66.9%; in assay [6] it was 62.4%. The growth in assay [7] is 47.7%; in assay [8] it was 26.5%; in assay [9] it was -45% (active).
With `CCCCCC(=O)N(CCCC)CCCC`, the growth in [1] was 124%; in assay [2] it was 96.3%; in [3] it was 78.5%; in assay [4], 109%; in assay [5] it was 101%; in assay [6] it was 92%. The growth in assay [7] is 127%; in assay [8], 99.1%; in assay [9], 105%.
On to `CCOC(=S)SCc1ccc(Cl)cc1`, for which the growth was 105% in [1]; 83.8% in assay [10]; 91.1% in assay [3]; 105% in assay [4]; 98.1% in [5]; 75.8% in assay [7]. Further, the growth in assay [8] is 130%; in [9], 82.2%.
As to `CCN(CC)Cc1cc(Nc2c3ccc(Cl)cc3nc3c(C)cccc23)ccc1O`, the growth was -73.2% (active) in assay [1]; -40.4% (active) in assay [10]; -96.8% (active) in assay [3]; -60.5% (active) in assay [4]; -86.4% (active) in assay [5]; -41.1% (active) in [6]. Further, the growth in assay [7] was -48% (active); in [9] it was -3.97% (active).
As to `CN1CCCCC1CCN1c2ccccc2Sc2ccc(Cl)cc21` (centres undefined), the growth in [1] is 71.2%; in [2] it was 71.8%; in [3], 30.1%; in assay [4], 69.3%; in assay [5] it was 58.2%; in assay [6], 59.9%. For the same compound, the growth in [7] was 74.9%; in [8], 39.3%; in [9] it was 41%.
Regarding `COc1ccc(C(=O)c2sc3nc4c(cc3c2N)CCCC4)cc1OC`, the growth in assay [1] is 25.3%; in assay [2], 62.8%; in [3], 55.7%; in [4] it was 83%; in assay [5] it was 63%; in assay [6], 57.9%. Further, the growth in assay [7] was 34.9%; in assay [8], 28.9%; in assay [9], 6.5% (active).
On to `O=C1Nc2ccccc2/C1=C/C(=N/c1nnc(-c2ccccc2)s1)c1ccccc1`, for which the growth is 97.4% in assay [1]; 41.8% in assay [2]; -87.2% (active) in [3]; -39.7% (active) in assay [4]; -54.8% (active) in [5]; -10.2% (active) in [6]. The values for the growth in [7], in assay [8] and in assay [9] were 106%, -45% (active) and -24.2% (active), respectively.
Take `O=C(O)c1cccnc1Br`: the growth in assay [1] was 99.6%; in assay [10] it was 107%; in assay [3], 73.5%; in assay [4], 113%; in assay [6], 94.1%; in [7], 104%. Also, the growth in assay [8] was 121%; in [9], 103%.
For `CCCCNC(=O)NS(=O)(=O)c1ccc(N2N=C(c3cc(C)ccc3C)CC2c2cc(OC)c(OC)c(OC)c2)cc1` (centres undefined), the growth in assay [1] is 54.9%; in [2] it was 73.7%; in [3], 32.2%; in assay [4], 74.5%; in [5], 63.6%; in assay [6], 39%. For the same compound, the growth in assay [7] was 34.6%; in [8], 55.1%; in assay [9], 30.9%.
On to `CCCCN(CCCC)CCC(C)(O)c1cc2ccccc2c2ccccc12` (centres undefined), for which the growth in assay [1] is 122%; in [10], 103%; in [3], 50.9%; in assay [4] it was 104%; in assay [5] it was 96.9%; in [6], 87.9%. In addition, the values for the growth in [7], in [8] and in assay [9] were 83.1%, 42.4% and 37.5%, respectively.
